From the supplement of paper PMC6992640

test system: UCD52 (cells of a triple-negative basal-like breast cancer xenograft); assay: cell viability of combination (% of vehicle); higher = less cytotoxic; conditions: 1 µM; 72 h; partner dose: 10 nM
Procedure: (§1)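 PDX cells were treated for 72 h with each drug at 1 µM plus afatinib (10 nM; 1 µM for WHIM30). Luciferase viability is expressed as percent of vehicle.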

Going from `Oc1c(Cl)cc(Cl)c2cccnc12` [Chloroxine] + CN(C)C/C=C/C(=O)Nc1cc2c(Nc3ccc(F)c(Cl)c3)ncnc2cc1O[C@H]1CCOC1 [Afatinib] to `CC(C)Nc1cc(-c2c[nH]c(C(=O)NC(CO)c3cccc(Cl)c3)c2)c(Cl)cn1` (stereo unspecified) + CN(C)C/C=C/C(=O)Nc1cc2c(Nc3ccc(F)c(Cl)c3)ncnc2cc1O[C@H]1CCOC1 [Afatinib], the “cell viability of combination” value falls from 75.4 to 50.5.

Compared with `CNC(=O)c1cc(Oc2ccc(NC(=O)Nc3ccc(Cl)c(C(F)(F)F)c3)c(F)c2)ccn1` [Regorafenib] + CN(C)C/C=C/C(=O)Nc1cc2c(Nc3ccc(F)c(Cl)c3)ncnc2cc1O[C@H]1CCOC1 [Afatinib], `CC1(C)Cc2c(-c3ccccc3)c(-c3ccc(Cl)cc3)c(CC(=O)O)n2C1` [Licofelone] + CN(C)C/C=C/C(=O)Nc1cc2c(Nc3ccc(F)c(Cl)c3)ncnc2cc1O[C@H]1CCOC1 [Afatinib] is higher in “cell viability of combination” value: 55.9 for the first, 72.7 for the second.

Compared with `COc1cc2c(Nc3ccc(Br)cc3F)ncnc2cc1OCC1CCN(C)CC1` [Vandetanib (ZD6474)] + CN(C)C/C=C/C(=O)Nc1cc2c(Nc3ccc(F)c(Cl)c3)ncnc2cc1O[C@H]1CCOC1 [Afatinib], `CC(CCC(=O)O)C1CCC2C3CCC4CC(O)CCC4(C)C3CCC12C` (stereo unspecified) [Lithocholic Acid] + CN(C)C/C=C/C(=O)Nc1cc2c(Nc3ccc(F)c(Cl)c3)ncnc2cc1O[C@H]1CCOC1 [Afatinib] is higher in “cell viability of combination” value: 36.2 for the first, 52.6 for the second.

With `O=C(O)CO.[NH2-].[NH2-].[Pt+2]` [Nedaplatin] + CN(C)C/C=C/C(=O)Nc1cc2c(Nc3ccc(F)c(Cl)c3)ncnc2cc1O[C@H]1CCOC1 [Afatinib] the “cell viability of combination” value was 82.6.

test system: WHIM2 (cells of a triple-negative basal-like breast cancer xenograft); assay: as above; conditions: 1 µM; 72 h; partner dose: 10 nM
Procedure: as §1

Going from `CC(O)C(=O)O.CCOc1ccc2nc3cc(N)ccc3c(N)c2c1.O` [Ethacridine lactate monohydrate] + CN(C)C/C=C/C(=O)Nc1cc2c(Nc3ccc(F)c(Cl)c3)ncnc2cc1O[C@H]1CCOC1 [Afatinib] to `CCOc1cc2ncc(C#N)c(Nc3ccc(OCc4ccccn4)c(Cl)c3)c2cc1NC(=O)C=CCN(C)C` [Neratinib (HKI-272)] + CN(C)C/C=C/C(=O)Nc1cc2c(Nc3ccc(F)c(Cl)c3)ncnc2cc1O[C@H]1CCOC1 [Afatinib], the “cell viability of combination” value falls from 31.1 to 25.5.

Going from `O=C(c1ccc(F)c(F)c1Nc1ccc(I)cc1F)N1CC(O)(C2CCCCN2)C1` (stereo unspecified) [Cobimetinib] + CN(C)C/C=C/C(=O)Nc1cc2c(Nc3ccc(F)c(Cl)c3)ncnc2cc1O[C@H]1CCOC1 [Afatinib] to `Cc1c(Cl)cccc1Nc1ccccc1C(=O)O` [Tolfenamic Acid] + CN(C)C/C=C/C(=O)Nc1cc2c(Nc3ccc(F)c(Cl)c3)ncnc2cc1O[C@H]1CCOC1 [Afatinib], the “cell viability of combination” value rises from 27 to 51.

First: CC(NCCCc1cccc(C(F)(F)F)c1)c1cccc2ccccc12.Cl (stereo unspecified) [Cinacalcet HCl] + CN(C)C/C=C/C(=O)Nc1cc2c(Nc3ccc(F)c(Cl)c3)ncnc2cc1O[C@H]1CCOC1 [Afatinib]
Second: Cc1cccc(CN2CCN(C(c3ccccc3)c3ccc(Cl)cc3)CC2)c1.Cl.Cl (stereo unspecified) [Meclizine 2HCl] + CN(C)C/C=C/C(=O)Nc1cc2c(Nc3ccc(F)c(Cl)c3)ncnc2cc1O[C@H]1CCOC1 [Afatinib]
The “cell viability of combination” value of the first is lower: 43.1 for the first, 53.1 for the second.

First: CC[C@H](C)[C@H]1O[C@]2(CC[C@@H]1C)C[C@@H]1C[C@@H](C/C=C(\C)[C@@H](O[C@H]3C[C@H](OC)[C@@H](O[C@H]4C[C@H](OC)[C@@H](O)[C@H](C)O4)[C@H](C)O3)[C@@H](C)/C=C/C=C3\CO[C@@H]4[C@H](O)C(C)=C[C@@H](C(=O)O1)[C@]34O)O2 [Ivermectin] + CN(C)C/C=C/C(=O)Nc1cc2c(Nc3ccc(F)c(Cl)c3)ncnc2cc1O[C@H]1CCOC1 [Afatinib]
Second: CCC(=C(c1ccccc1)c1ccc(OCCN(C)C)cc1)c1ccccc1.O=C(O)CC(O)(CC(=O)O)C(=O)O [Tamoxifen Citrate] + CN(C)C/C=C/C(=O)Nc1cc2c(Nc3ccc(F)c(Cl)c3)ncnc2cc1O[C@H]1CCOC1 [Afatinib]
The “cell viability of combination” value of the first is lower: 44.5 for the first, 51 for the second.

With `CCCCCCCCc1ccc(CCC(N)(CO)CO)cc1.Cl` [Fingolimod (FTY720)] + CN(C)C/C=C/C(=O)Nc1cc2c(Nc3ccc(F)c(Cl)c3)ncnc2cc1O[C@H]1CCOC1 [Afatinib] the “cell viability of combination” value was 44.5.
